Measurements from PubChem BioAssay AID1645859 (Buhrlage Lab, Dana-Farber Cancer Institute and Novartis …, 2021).
The campaign covered roughly 47,000 compounds. About 95 (0.2%) were called active. For the sample, actives were picked, then their nearest neighbours and some compounds at random. Unmarked numbers belong to inactive results. Rule as the data show it: active = inhibition above about 30%; inactive = the rest.

Each compound was assayed against Ubiquitin carboxyl-terminal hydrolase isozyme L1 (Homo sapiens) (UniProt P09936) (assay: inhibitors of human UCHL1 deubiquitinase (AID 1645859)). Details: purified UCHL1, Ub-rhodamine cleavage fluorescence; at 20 µM; hits give high values.
Sequence of Ubiquitin carboxyl-terminal hydrolase isozyme L1 (Homo sapiens) (P09936 whole entry, looked up): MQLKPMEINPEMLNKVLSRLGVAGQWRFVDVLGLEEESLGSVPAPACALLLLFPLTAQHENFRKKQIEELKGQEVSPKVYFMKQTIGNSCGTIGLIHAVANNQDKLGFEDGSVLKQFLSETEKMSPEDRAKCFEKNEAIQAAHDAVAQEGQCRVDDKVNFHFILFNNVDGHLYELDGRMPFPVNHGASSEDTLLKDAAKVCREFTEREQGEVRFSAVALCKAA

Row | Compound | inhibition
1 | CCCN1CCC(Nc2ncnc3scc(-c4ccccc4)c23)CC1 | -1.59%
2 | COc1ccc(C)cc1NC(=O)NC1(c2nc(C)no2)CCCCC1 | -4.28%
3 | CCc1cnc(N2CC[C@@H]3CN(CC)S(=O)(=O)[C@@H]3CC2)nc1 | 1.62%
4 | O=C(Cn1cc(SCc2cccc(F)c2)c2ccccc21)N1CCCCCC1 | 7.23%
5 | COc1ccc(NC(=O)CN(C)C(=O)c2ccc3c(c2)nnn3C)cc1 | 2.41%
6 | Cc1ccc(CNC(=O)CCCn2c(=O)c3sccc3n(CC(=O)OCc3ccccc3)c2=O)cc1 | -0.426%
7 | Cc1ncc(-c2ccncc2)c(C2CCN(C(=O)c3cnccn3)CC2)n1 | 0.226%
8 | Cc1ccc(NC(=O)CCc2nc(CSc3nnc(-c4ccco4)o3)no2)cc1C | 1.67%
9 | CCOC(=O)C1=C(COc2ccccc2C#N)NC(=O)NC1C (stereo not drawn) | -3.02%
10 | COCCCn1c(C(=O)N2CCC(C)CC2)cc2c(=O)n3ccccc3nc21 | -5.93%
11 | CCC(=O)c1c(-c2ccc(F)cc2)c2c3n(c(-c4ccc(Cl)c(Cl)c4)cn13)CCCC2 | 3.03%
12 | Cc1cccc(-c2nccnc2C2CCCN(C(=O)c3cnccn3)C2)c1 (stereo not drawn) | 5.49%
13 | CCc1nnc2ccc(C(=O)N3CCN(c4ccccn4)CC3)cn12 | 1.5%
14 | CN1Cc2ccccc2CC2(CC(Nc3ccc(C(=O)O)cc3)C2)C1=O (stereo not drawn) | -3.39%
15 | COc1cccc(C2NC(=O)c3c(sc4c3CCC(C)C4)N2)c1O (stereo not drawn) | -0.199%
16 | Cc1ccc(CNc2nc3nc(CN4CCc5ccccc5C4)cc(=O)n3[nH]2)cc1 | -0.288%
17 | O=C(c1ccccn1)N1C[C@@H]2C[C@H]1C[C@@H]2NS(=O)(=O)c1ccccc1 | -1.88%
18 | Cc1ccc(CN2CN(C3CCN(C(=O)c4ccoc4)CC3)CC2=O)c(C)c1 | -0.0513%
19 | O=C(NCCc1ccccc1)c1ccc2c(=O)n(Cc3ccco3)c(=O)n(Cc3cccc([N+](=O)[O-])c3)c2c1 | 23%
20 | Cc1ccccc1NC(=O)Cc1csc2nc(-c3ccc(F)cc3)cn12 | 6.49%
21 | Cc1nc(C2CCN(C(=O)C(C)(C)C)CC2)cc(N2C(=O)OCC2C(C)C)n1 (stereo not drawn) | -3.66%
22 | CCc1nc(SCC(=O)Nc2cccc(OC)c2)c2c(=O)n(C)c(=O)n(C)c2n1 | -0.222%

Row | Compound | inhibition
23 | Fc1ccccc1Cn1c(COc2ccccc2)nc2ccccc21 | 8.93%
24 | O=C(C1CCCN(c2cnc3nccnc3c2)C1)N1CCCCCC1 (stereo not drawn) | -42.4%
25 | Cc1cc(F)ccc1NC(=O)c1cc(C2CC2)n2nccc2n1 | 1.97%
26 | O=C(C1CCN(c2nc3ccc(-c4cccnc4)nc3s2)CC1)N1CCOCC1 | -0.864%
27 | Cc1nc2c(c(=O)[nH]1)C(c1ccc(OCc3ccccc3F)cc1)CC(=O)N2 (stereo not drawn) | -1.23%
28 | Cc1ccc(C(=O)N2CCc3cc(-c4csc(NC(=O)CNc5ccccc5)n4)ccc32)cc1 | -0.728%
29 | O=C(NCCN1CCOCC1)C1CCN(c2ccc(N3CCCCC3)nn2)CC1 | -0.229%
30 | O=c1ccc(S(=O)(=O)N2CCCCCC2)cn1Cc1ccccc1 | -3.73%
31 | c1coc(CNc2nc(Nc3cccc4ccccc34)nc3ccccc23)c1 | 5.02%
32 | O=C(Nc1cccc(-c2cccc(F)c2)c1)C1CCN(Cc2cccc3c2OCO3)CC1 | 6.73%
33 | Cc1nc(C2CCCN2C(=O)c2ccccn2)nc2c1CCCN2Cc1ccccn1 (stereo not drawn) | -7.02%
34 | Cc1ccccc1Cn1cc(/C=C2/C(=N)N3N=C(COc4ccccc4)SC3=NC2=O)c2ccccc21 | -1.05%
35 | C/C=C(\C)C(=O)O[C@@H]1C[C@@]2(C)CC[C@H](C(C)C)[C@@]2(O)CC[C@@]1(C)O | -2.54%
36 | COc1cccc(CNC(=O)CN2C(=O)CCc3cc(Br)ccc32)c1 | 3.25%
37 | O=C(CCc1c[nH]c2ccccc12)N1CCN(C(=O)C2CCCO2)CC1 (stereo not drawn) | -0.0658%
38 | Cc1cc(C)n2nc(C(=O)N3CCCC(c4[nH]ncc4C)C3)cc2n1 (stereo not drawn) | -2.57%
39 | Cc1ccc(C)c(CSC2=NCCN2C(=O)c2ccco2)c1 | -0.972%
40 | O=S(=O)(NC12CC3CC(CC(C3)C1)C2)c1ccc(S(=O)(=O)N2CCCCC2)cc1 | -1.48%
41 | Cc1ccc(C)c(NC(=O)C(Sc2nnc(-c3ccccc3)n2C)c2ccccc2)c1 (stereo not drawn) | 0.846%
42 | N#Cc1ccc(Oc2nc(-c3ccccc3)nnc2-c2ccccc2)cc1 | -0.193%
43 | CC(C)Cc1cc(-c2nn3c(-c4ccccc4Cl)nnc3s2)n[nH]1 | 5.44%
44 | CC(CC(=O)N1CCc2ccccc2C1)S(=O)(=O)c1ccc2c(c1)NC(=O)CCS2 (stereo not drawn) | -1.85%

Row | Compound | inhibition
45 | COc1ccc(C)cc1NC(=O)c1coc(NC(=O)c2ccco2)n1 | -2.46%
46 | O=C1N[C@H]2OCCC[C@H]2[C@H](c2cccc(CNC(=O)c3ccon3)c2)N1 | 1.68%
47 | COc1ccc(C(NC(=O)CN(C)Cc2ccc3c(c2)OCO3)c2ccccc2)cc1 (stereo not drawn) | 6.51%
48 | O=C(Cc1ccccc1Cl)Nc1ccc(N2CCOCC2)cc1 | 2.8%
49 | Cc1ccc(-n2cc(-c3noc(C(=O)Nc4ccc(F)cc4C)n3)nn2)cc1 | 38.3% (active)
50 | Cn1cccc1/C(C#N)=C\c1ccc2c(c1)OCO2 | 12.5%
51 | CCn1c(=O)c2ccccc2n(Cc2nc(-c3ccc(C)cc3)no2)c1=O | -1.69%
52 | O=c1c2ccccc2c(-c2nc(-c3ccncc3)no2)cn1-c1ccc(F)cc1 | 3.33%
53 | Cc1nnc(OCC(=O)Nc2ccc(OC(F)(F)F)cc2)c2ccccc12 | 8.69%
54 | CCn1nccc1-c1cccc(-c2noc(-c3ccccn3)n2)c1 | 3.84%
55 | Cc1nccn1-c1cccc(C2CCCN(c3ncccn3)C2)n1 (stereo not drawn) | -0.888%
56 | CNc1cncc(C2CCCN2S(=O)(=O)N2CCCC2)n1 (stereo not drawn) | 1.24%
57 | Cn1cc(N2CCC3(CCN(C(=O)c4ccc(F)cc4)CC3)C2=O)cn1 | 0.646%
58 | O=C(NCc1ccc(F)cc1F)c1csc(C(=O)NC2CC2)n1 | -3.4%
59 | Cc1cc(NC(=O)c2ccc(C(=O)N(C3CCCCC3)C3CCCCC3)cc2)cc(C)c1O | 4.77%
60 | O=C(N[C@@H]1CN(Cc2nccs2)[C@@H]2COC[C@@H]21)C1CCC1 | -3.31%
61 | CCc1ccc(C2CN3C(=O)CN(CCN4CCOCC4)C(=O)[C@]3(C)c3[nH]c4ccccc4c32)cc1 (stereo partly drawn) | 7.01%
62 | COc1cccc(CN2CC[C@@H]3CNS(=O)(=O)[C@@H]3CC2)c1 | 5.2%
63 | COc1ccc(-n2ncc3c2NC(=O)CC32C(=O)N(CC(C)C)c3ccc(F)cc32)cc1 (stereo not drawn) | 3.31%
64 | O=C1CCCN1c1ccc(S(=O)(=O)N2CCc3ccccc3C2)cc1 | -1.26%
65 | O=C(CCc1nnc2ccc(N3CCCCC3)nn12)NCC1CCCO1 (stereo not drawn) | -1.95%
66 | C=C1CCC2[C@](C)(CCC[C@]2(C)C(=O)OC)[C@H]1CCc1ccoc1/C=C/C(=O)O (stereo partly drawn) | 9.97%

Row | Compound | inhibition
67 | O=C(c1cn(-c2cc(-c3nc(C4CC4)no3)ccn2)cn1)N1CCCCCC1 | -3.62%
68 | O=C1NC(=O)N2Cc3ccccc3CN(C(=O)c3ccc(Cl)cc3)CC12 (stereo not drawn) | 0.947%
69 | O=C1NC[C@@H](Cc2ccccc2)NC(=O)C2(C/C=C/COc3ccccc31)CCNCC2 | 2.07%
70 | COC(=O)CC[C@H]1CNC(=O)[C@@H]2[C@@H](CCN2C2CCCCC2)N1C | 8.17%
71 | Cc1ccc(Cn2cc(-c3noc(-c4ccccn4)n3)nn2)cc1 | -0.677%
72 | CNC(=O)C1Cc2ccccc2N1S(=O)(=O)c1cccnc1 (stereo not drawn) | -8.34%
73 | O=C(Nc1nnc(-c2cccc([N+](=O)[O-])c2)o1)C1CCN(S(=O)(=O)c2ccc3c(c2)CCC3)CC1 | 5.08%
74 | Fc1cc(F)cc(-c2noc3ncnc(N(Cc4ccco4)CC4CCCO4)c23)c1 (stereo not drawn) | 0.782%
75 | CC(=O)c1cccc(NC(=O)CCN(c2cc(C)cc(C)c2)S(=O)(=O)c2ccc(Cl)cc2)c1 | 5.56%
76 | COc1ccccc1C1CNCCN1Cc1cnc(N(C)C)nc1 (stereo not drawn) | -0.867%
77 | Cc1ccc(CS(=O)(=O)c2cn(CC(=O)NCc3cccnc3)c3ccccc23)cc1 | 1.32%
78 | CNCC(=O)N1CCCC(c2nc(C)cc(Nc3cccc(C)n3)n2)C1 (stereo not drawn) | 0.00326%
79 | Cc1cccc(CNC(=O)C2CCCN(S(=O)(=O)Cc3ccc(F)cc3)C2)c1 (stereo not drawn) | 3.47%
80 | O=C(c1cc2occc2c(Nc2ccc(F)cc2)n1)N1CCN(C(=O)c2ccco2)CC1 | 3.68%
81 | O=C(O)c1ccccc1-c1ccccc1C(=O)Nc1ccccc1O | 1.93%
82 | O=C(Nc1nc2nc(-c3ccccc3)cc(=O)n2[nH]1)C1CCCCC1 | 4.88%
83 | CC(C)NC(=O)[C@H]1CCS(=O)(=O)[C@@H]2CN(Cc3ccccc3)C[C@H]12 | 3.58%
84 | O=C1C2Cc3c([nH]c4ccccc34)C(c3ccccc3)N2C(=O)CN1C1CCCCC1 (stereo not drawn) | 5.95%
85 | O=C1COC2(CCN(C(=O)C3(c4ccccc4)CCOCC3)C2)CN1c1ccc(F)cc1 (stereo not drawn) | 2.68%
86 | CN(C)c1ncc(CN2CCN(C)C(c3ccccc3)C2)cn1 (stereo not drawn) | -0.428%
87 | O=C(C1CCCN(S(=O)(=O)c2ccccc2)C1)N1CCN(CCc2ccccn2)CC1 (stereo not drawn) | -1.48%
88 | COCC(=O)N1CCC(n2c(-c3ccccc3OC)nc3ccccc32)CC1 | -2.92%
